# Measured values: PMC7862700, “An all-to-all approach to the identification of sequence-specific readers for epigenetic DNA modifications on cytosine”
# Assays:
# Experiment in all cases: DAPPL (digital affinity profiling via proximity ligation, sequencing); 10 mM Tris-HCl pH 7.5, 50 mM NaCl, 1 mM DTT, 4% glycerol, room temperature, 30 min; GST-TFs on glutathione beads, 16-mer random dsDNA library, 0.1% formaldehyde crosslink after washing; high values mean tight binding
# Conditions in all cases: protein: recombinant; tags: N-terminal GST; dsDNA, one strand shown
# ERF = biological target: T1, ERF (Homo sapiens, UniProt P50548 1-548)
# T1 sequence: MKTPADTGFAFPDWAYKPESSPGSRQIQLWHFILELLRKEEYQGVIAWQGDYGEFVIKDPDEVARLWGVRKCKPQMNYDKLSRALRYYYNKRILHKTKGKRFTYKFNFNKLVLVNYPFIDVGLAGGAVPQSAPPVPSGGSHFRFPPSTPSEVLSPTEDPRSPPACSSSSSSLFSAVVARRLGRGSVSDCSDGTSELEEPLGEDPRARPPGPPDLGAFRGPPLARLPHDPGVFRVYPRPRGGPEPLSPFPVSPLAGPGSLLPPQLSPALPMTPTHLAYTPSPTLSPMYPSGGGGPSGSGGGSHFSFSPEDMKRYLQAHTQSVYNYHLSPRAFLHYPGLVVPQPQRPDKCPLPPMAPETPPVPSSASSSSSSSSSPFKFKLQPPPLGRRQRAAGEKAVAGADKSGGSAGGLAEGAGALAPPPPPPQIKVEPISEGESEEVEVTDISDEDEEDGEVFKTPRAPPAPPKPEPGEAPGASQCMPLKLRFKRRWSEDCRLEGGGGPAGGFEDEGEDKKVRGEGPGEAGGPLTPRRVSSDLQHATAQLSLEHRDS
# Procedure, shortened: (§1)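 Sequencing on an Illumina NextSeq500 followed washing, crosslinking with 0.1% formaldehyde, proximity ligation (BsaI/T4 ligase, 1 h, 37 °C) and PCR amplification of pools that had been incubated for 30 min at room temperature with 200 nmole of a random double-stranded 16-mer DNA library in Tris/NaCl/DTT/glycerol buffer. Each pool held DNA-barcoded human transcription factors, expressed in yeast as GST fusions and captured on glutathione beads, plus a tag-only sample. Binding signal is a hexamer's read frequency for a factor divided by its frequency in the tag-only sample.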
# ETV3L = biological target: T2, ETV3L (Homo sapiens, UniProt Q6ZN32 1-361)
# T2 sequence: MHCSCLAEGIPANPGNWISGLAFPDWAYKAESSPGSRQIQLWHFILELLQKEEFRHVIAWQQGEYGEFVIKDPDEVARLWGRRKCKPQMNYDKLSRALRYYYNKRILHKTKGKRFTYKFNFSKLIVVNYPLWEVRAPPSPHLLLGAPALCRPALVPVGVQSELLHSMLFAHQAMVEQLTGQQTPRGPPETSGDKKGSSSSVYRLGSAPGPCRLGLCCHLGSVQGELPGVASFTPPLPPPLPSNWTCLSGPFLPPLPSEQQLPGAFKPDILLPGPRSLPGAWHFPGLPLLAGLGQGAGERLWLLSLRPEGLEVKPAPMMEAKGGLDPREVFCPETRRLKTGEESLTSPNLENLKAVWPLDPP
# Procedure, shortened: as §1
# ETS2 = biological target: T3, ETS2 (Homo sapiens, UniProt P15036 1-469)
# T3 sequence: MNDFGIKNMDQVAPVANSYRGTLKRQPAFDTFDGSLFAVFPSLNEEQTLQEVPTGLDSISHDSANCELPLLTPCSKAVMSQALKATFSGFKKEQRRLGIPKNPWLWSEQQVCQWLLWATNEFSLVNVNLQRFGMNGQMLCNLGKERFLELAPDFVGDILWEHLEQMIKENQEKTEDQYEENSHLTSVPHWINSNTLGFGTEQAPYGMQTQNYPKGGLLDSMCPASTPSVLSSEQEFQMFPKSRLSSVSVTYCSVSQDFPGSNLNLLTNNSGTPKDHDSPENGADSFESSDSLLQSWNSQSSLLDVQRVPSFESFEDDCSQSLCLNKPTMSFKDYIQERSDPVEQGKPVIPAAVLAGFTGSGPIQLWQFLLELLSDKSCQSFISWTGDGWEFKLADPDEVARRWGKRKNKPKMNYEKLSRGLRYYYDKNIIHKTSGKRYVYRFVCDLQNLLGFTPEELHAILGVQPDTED
# Procedure, shortened: as §1
# SPDEF = biological target: T4, SPDEF (Homo sapiens, UniProt O95238 1-335)
# T4 sequence: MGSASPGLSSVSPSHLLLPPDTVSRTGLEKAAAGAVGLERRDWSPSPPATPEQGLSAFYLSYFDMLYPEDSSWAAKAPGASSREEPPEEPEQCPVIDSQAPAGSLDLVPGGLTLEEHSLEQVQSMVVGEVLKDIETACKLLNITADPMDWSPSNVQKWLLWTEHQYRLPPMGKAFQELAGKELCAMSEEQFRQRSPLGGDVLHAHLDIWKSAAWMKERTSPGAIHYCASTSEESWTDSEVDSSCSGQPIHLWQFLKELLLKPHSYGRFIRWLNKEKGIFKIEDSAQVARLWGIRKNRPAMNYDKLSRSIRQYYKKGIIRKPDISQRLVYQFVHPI
# Procedure, shortened: as §1
# ETV7 = biological target: T5, ETV7 (Homo sapiens, UniProt Q9Y603 1-341)
# T5 sequence: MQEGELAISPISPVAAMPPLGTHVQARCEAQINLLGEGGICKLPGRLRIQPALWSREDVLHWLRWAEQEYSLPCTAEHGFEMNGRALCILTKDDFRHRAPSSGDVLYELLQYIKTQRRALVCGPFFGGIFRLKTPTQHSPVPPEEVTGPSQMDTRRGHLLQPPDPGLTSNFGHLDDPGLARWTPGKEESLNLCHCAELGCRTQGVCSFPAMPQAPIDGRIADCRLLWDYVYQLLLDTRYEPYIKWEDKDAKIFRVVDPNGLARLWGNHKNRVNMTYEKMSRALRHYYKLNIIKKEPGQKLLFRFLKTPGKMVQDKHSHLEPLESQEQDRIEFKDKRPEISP
# Procedure, shortened: as §1
# ELF5 = biological target: T6, ELF5 (Homo sapiens, UniProt Q9UKW6-2 1-255)
# T6 sequence: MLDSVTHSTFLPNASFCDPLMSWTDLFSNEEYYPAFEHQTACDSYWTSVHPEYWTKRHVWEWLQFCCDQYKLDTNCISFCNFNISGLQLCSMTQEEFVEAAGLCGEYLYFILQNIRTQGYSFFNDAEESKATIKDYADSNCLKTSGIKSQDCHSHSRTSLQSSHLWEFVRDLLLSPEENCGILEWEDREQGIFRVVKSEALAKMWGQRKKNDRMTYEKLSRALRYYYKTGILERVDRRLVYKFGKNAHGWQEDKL
# Procedure, shortened: as §1
# ETV3 = biological target: T7, ETV3 (Homo sapiens, UniProt P41162-2 1-143)
# T7 sequence: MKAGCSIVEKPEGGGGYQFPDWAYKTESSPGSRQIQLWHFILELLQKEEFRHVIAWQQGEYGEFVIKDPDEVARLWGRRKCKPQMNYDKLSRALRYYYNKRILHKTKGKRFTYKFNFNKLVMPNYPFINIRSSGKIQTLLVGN
# Procedure, shortened: as §1
# ETV6 = ETV6 (Homo sapiens, UniProt P41212 1-452)
# Procedure, shortened: as §1
# ETV6, sequence (P41212 whole entry): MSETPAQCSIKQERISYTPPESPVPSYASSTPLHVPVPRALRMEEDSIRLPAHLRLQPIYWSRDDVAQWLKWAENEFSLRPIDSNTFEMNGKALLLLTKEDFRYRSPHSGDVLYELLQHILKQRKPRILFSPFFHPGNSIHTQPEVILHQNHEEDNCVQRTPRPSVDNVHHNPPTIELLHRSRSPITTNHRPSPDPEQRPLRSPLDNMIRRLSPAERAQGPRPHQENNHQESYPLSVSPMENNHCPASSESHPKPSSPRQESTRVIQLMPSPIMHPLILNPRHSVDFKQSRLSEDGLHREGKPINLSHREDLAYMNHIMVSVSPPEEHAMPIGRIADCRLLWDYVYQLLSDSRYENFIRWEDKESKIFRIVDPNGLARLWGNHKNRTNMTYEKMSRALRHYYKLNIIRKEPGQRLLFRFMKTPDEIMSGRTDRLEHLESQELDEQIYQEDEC
Sequence,binding signal (ERF),binding signal (ETV3L),binding signal (ETS2),binding signal (SPDEF),binding signal (ETV7),binding signal (ELF5),binding signal (ETV3),binding signal (ETV6)
GATGTT,"1.24 fold enrichment (6-mer frequency, TF over GST control)","1.31 fold enrichment (6-mer frequency, TF over GST control)","1.24 fold enrichment (6-mer frequency, TF over GST control)","1.51 fold enrichment (6-mer frequency, TF over GST control)","1.21 fold enrichment (6-mer frequency, TF over GST control)","1.32 fold enrichment (6-mer frequency, TF over GST control)","1.34 fold enrichment (6-mer frequency, TF over GST control)","1.3 fold enrichment (6-mer frequency, TF over GST control)"
AACTCA,"1.18 fold enrichment (6-mer frequency, TF over GST control)","1.18 fold enrichment (6-mer frequency, TF over GST control)","1.28 fold enrichment (6-mer frequency, TF over GST control)","1.22 fold enrichment (6-mer frequency, TF over GST control)","1.2 fold enrichment (6-mer frequency, TF over GST control)","1.22 fold enrichment (6-mer frequency, TF over GST control)","1.26 fold enrichment (6-mer frequency, TF over GST control)","1.34 fold enrichment (6-mer frequency, TF over GST control)"
TTATGG,"1.31 fold enrichment (6-mer frequency, TF over GST control)","1.32 fold enrichment (6-mer frequency, TF over GST control)","1.26 fold enrichment (6-mer frequency, TF over GST control)","1.26 fold enrichment (6-mer frequency, TF over GST control)","1.36 fold enrichment (6-mer frequency, TF over GST control)","1.28 fold enrichment (6-mer frequency, TF over GST control)","1.44 fold enrichment (6-mer frequency, TF over GST control)","1.35 fold enrichment (6-mer frequency, TF over GST control)"
AAAGAC,"1.08 fold enrichment (6-mer frequency, TF over GST control)","1.06 fold enrichment (6-mer frequency, TF over GST control)","1.12 fold enrichment (6-mer frequency, TF over GST control)","1.01 fold enrichment (6-mer frequency, TF over GST control)","1.03 fold enrichment (6-mer frequency, TF over GST control)","1.03 fold enrichment (6-mer frequency, TF over GST control)","1.01 fold enrichment (6-mer frequency, TF over GST control)","1.16 fold enrichment (6-mer frequency, TF over GST control)"
CACGCT,"1.35 fold enrichment (6-mer frequency, TF over GST control)","1.37 fold enrichment (6-mer frequency, TF over GST control)","1.31 fold enrichment (6-mer frequency, TF over GST control)","1.35 fold enrichment (6-mer frequency, TF over GST control)","1.36 fold enrichment (6-mer frequency, TF over GST control)","1.25 fold enrichment (6-mer frequency, TF over GST control)","1.37 fold enrichment (6-mer frequency, TF over GST control)","1.34 fold enrichment (6-mer frequency, TF over GST control)"
CTCATT,"1.35 fold enrichment (6-mer frequency, TF over GST control)","1.47 fold enrichment (6-mer frequency, TF over GST control)","1.49 fold enrichment (6-mer frequency, TF over GST control)","1.33 fold enrichment (6-mer frequency, TF over GST control)","1.29 fold enrichment (6-mer frequency, TF over GST control)","1.5 fold enrichment (6-mer frequency, TF over GST control)","1.39 fold enrichment (6-mer frequency, TF over GST control)","1.45 fold enrichment (6-mer frequency, TF over GST control)"
